Test results from PubChem BioAssay AID1259418 (Broad Institute, 2018).
The campaign covered roughly 3,400 compounds. About 840 (25%) were called active. Another 11% or so got no clear call; they are omitted. Not all results are given here. Results with a measured potency or affinity are listed apart. Values without a mark were called inactive.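 The calls were made as follows: active = fitted half-maximal concentration of signal decrease at or below twice the sample's top tested concentration; inconclusive = flat curve between -70 and -30 percent, or poor fit; inactive = flat within 30 percent, signal rise, or potency above limit.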

Experiment: T. gondii growth inhibition with IFN-gamma, dose response, cell-based, ME49Luc, HeLa, luciferase, 72 h (AID 1259418)
Settings: T. gondii ME49Luc in IFN-y HeLa, stronger effect = lower value, -100% = high-dose IFN-γ control wells; at 19.5 µM unless noted

SMILES | max activity
CCOC(=O)CC(=O)Nc1ccc(-c2nc(-c3cc(C)ccc3C)co2)cc1 | -6.71% [at 0.35 µM]
CCC(C(=O)N1CCC2(CC1)Nc1ccc(C)c(C)c1-n1cccc12)c1ccccc1 (configuration not stated) | 8.62% [at 2.6 µM]
CCOC(=O)C1CCCN(C(=O)Cn2cccc2-c2nc(-c3ccc(C)cc3)cs2)C1 (configuration not stated) | -28.8%
Cc1ccc(-c2csc(-c3cccn3CC(=O)N3CCC(N4CCCCC4)CC3)n2)cc1 | 6.16% [at 0.16 µM]
CCOC(=O)C1CCN(C(=O)Cn2cccc2-c2nc(-c3ccc(C)cc3)cs2)CC1 | 11.7%
CCN1CCCC1CNC(=O)Cn1cccc1-c1nc(-c2ccccc2)cs1 (configuration not stated) | -11%
COCCN1CCc2nc(SCc3nc(-c4ccc(OC)c(OC)c4)oc3C)[nH]c(=O)c2C1 | 34.3% [at 10 µM]
CN1C(=O)CCc2cc(NC(=O)c3cccs3)ccc21 | 71.4%
Cc1ccc(C)c(NC(=O)N2CCN(Cc3nc(-c4ccccc4C)oc3C)CC2)c1 | 4.41% [at 2.6 µM]
COc1cccc(C(=O)Nc2ccc(-c3nc(-c4cc(C)ccc4C)co3)cc2)c1 | 7.15% [at 0.16 µM]
Cc1nnc(N2C[C@@H](Oc3ncccc3F)[C@@H]3OCCC[C@@H]32)s1 | 9.8%
COc1ccc(-c2nc3c(s2)CN(S(=O)(=O)c2ccc(C)cc2)CC3)cc1 | 9.64% [at 10 µM]
COc1ccc(S(=O)(=O)N2CCc3nc(-c4ccc(C)cc4)sc3C2)cc1 | -4.65% [at 2.6 µM]
COc1ccc(-c2nc3c(s2)CN(S(=O)(=O)c2ccc(OC)cc2)CC3)cc1 | 12.4%
COc1cccc(-c2nc3c(s2)CN(S(=O)(=O)c2ccc(C)c(C)c2)CC3)c1 | -17.2% [at 10 µM]
Cc1ccc(C)c(-c2coc(-c3ccc(NC(=O)COc4ccc(F)cc4)cc3)n2)c1 | 15.1%
N#Cc1ccc(S(=O)(=O)N2CCC(N3CCOCC3)CC2)cc1 | -17.4% [at 0.35 µM]
CCc1ccccc1NC(=O)CN1CCC2(CC1)N=C(c1ccc(Cl)cc1)C(=O)N2 | 13%
Cc1nc(-c2ccc(F)cc2)sc1-c1ccc(SCc2ccc(C(F)(F)F)cc2)nn1 | 6.62% [at 0.68 µM]
COc1ccccc1NC(=O)CN1CCC2(CC1)N=C(c1ccc(F)cc1)C(=O)N2 | 11.3%
Cc1oc(-c2ccccc2)nc1CN(c1ccccc1)S(=O)(=O)c1cccs1 | 8.04% [at 0.68 µM]
Cc1ccc(-c2nc(CN(c3ccc(C)cc3)S(=O)(=O)c3cccs3)c(C)o2)cc1 | 12.6% [at 0.16 µM]
Cc1ccc(N(Cc2nc(-c3ccc(OC(C)C)cc3)oc2C)S(=O)(=O)c2cccs2)cc1 | -11.4% [at 0.68 µM]
COc1ccccc1-c1nc(CSc2nc3c(c(=O)[nH]2)CN(Cc2ccc(F)cc2)CC3)c(C)o1 | 38.6% [at 5 µM]
Cc1ccc2c(c1C)-n1cccc1C1(CCN(C(=O)c3cccc(N(C)C)c3)CC1)N2 | -17.3% [at 0.35 µM]
COCCC(=O)N1C[C@H](OCc2ccccn2)[C@@H]2COC[C@@H]21 | 46.2%

SMILES | max activity
COc1ccc(CCC(=O)N2CCC[C@@H]2C(=O)NCCc2csc(-c3ccccc3)n2)cc1 | 15.9% [at 2.6 µM]
COCCN1CCc2nc(SCc3nc(-c4ccc(C)cc4)oc3C)[nH]c(=O)c2C1 | -13.7% [at 2.6 µM]
COc1ccc(-c2nc(Cn3nnc(-c4nc(-c5cccc(C(F)(F)F)c5)no4)c3C)c(C)o2)cc1 | -6.58% [at 5 µM]
CCOc1ccc(NC(=O)Nc2ccc(-c3nc(-c4cccc(Br)c4)co3)cc2)cc1 | 4.75% [at 10 µM]
COc1cccc(-c2nc3c(s2)CN(S(=O)(=O)c2ccc(F)cc2)CC3)c1 | 19.6%
COc1ccc(-c2nc(Nc3cc(F)ccc3F)c3ccccc3n2)cc1 | 38%
COc1ccc(-c2nc3c(s2)CN(S(=O)(=O)c2ccc(CC(C)C)cc2)CC3)cc1 | -5.7% [at 10 µM]
CCOC(=O)C1CCC(CNC(=O)Nc2ccc(-c3nc(-c4cc(C)ccc4C)co3)cc2)CC1 (configuration not stated) | 10.8% [at 0.16 µM]
Cc1cc(C2CCCN2C(=O)Cn2nc(C(F)(F)F)cc2C)on1 (configuration not stated) | 9.62% [at 0.16 µM]
Cc1ccc(-c2coc(-c3ccc(NC(=O)NC4CCCC4)cc3)n2)c(C)c1 | 13.7%
Cc1nc(OCC(=O)Nc2ccccc2F)c2ccccc2n1 | 19.1% [at 0.16 µM]
COCCN1CCc2nc(SCc3nc(-c4cccc(C)c4)oc3C)[nH]c(=O)c2C1 | 12% [at 0.16 µM]
CCN1CCn2c(-c3cccc(F)c3)cnc2C12CCN(c1ncccn1)CC2 | 40.4%
Cc1ccc(C)c(NC(=O)CN2CCC3(CC2)N=C(c2cccc(F)c2)C(=O)N3)c1 | -32.1%
COc1ccc(-c2nc(NC(C)c3ccccc3)c3ccccc3n2)cc1 (configuration not stated) | 18.4% [at 5 µM]
COc1ccc(C(=O)N2CCC3(CC2)Nc2ccc(C)c(C)c2-n2cccc23)c(OC)c1 | -29.7% [at 0.16 µM]
Cc1ccc(C)c(-c2coc(-c3ccc(NC(=O)c4ccc(Br)o4)cc3)n2)c1 | 9.77% [at 10 µM]
COCCN1CCc2c(cnc(-c3cccnc3)c2C(=O)O)C1 | 17.7% [at 2.6 µM]
CN1C(=O)CCc2cc(NC(=O)c3cccnc3)ccc21 | -16.3% [at 0.16 µM]
COc1ncccc1NC(=O)c1cc(-c2cnc(N3CCCC3)nc2)cn1CC1CC1 | 6%
O=C(NCc1ccc(F)cc1F)c1cc(-c2cnc(N3CCCC3)nc2)cn1CC1CC1 | -11.3% [at 0.038 µM]
COC(=O)[C@@H]1C[C@@H](N(C)C)CN1S(=O)(=O)c1c(C)ccc2nsnc12 | 25.5%
Cc1ccc(-c2coc(-c3ccc(NC(=O)COc4ccc(F)cc4)cc3)n2)cc1 | -52.1% [at 0.68 µM]
O=C(NCc1ccc(F)cc1)Nc1ccc(-c2nc(-c3ccccc3)co2)cc1 | 16.3% [at 1.35 µM]
COc1ccc(C(=O)N2CCC(C(=O)NCCc3csc(-c4ccccc4)n3)CC2)cc1 | 12.2% [at 0.16 µM]
COc1cccc(C(=O)N2CCC(C(=O)NCCc3csc(-c4ccccc4)n3)CC2)c1 | -23.1%

SMILES | max activity
CCOC(=O)C1CCN(C(=O)c2ccc(-c3csc(C4CC4)n3)cc2)CC1 | 40.1%
COc1ccc(-c2nc(N3CCN(c4cccc(C)c4)C(C)C3)c3ccccc3n2)cc1 (configuration not stated) | 60.7%
Cc1ccc(-c2nc(Cn3nnc(-c4nc(-c5ccc(C(F)(F)F)cc5)no4)c3C)c(C)o2)cc1 | 11.8% [at 0.35 µM]
CCc1nc(OCC(=O)Nc2ccccc2C)c2ccccc2n1 | 13% [at 0.16 µM]
O=C(CCC1N=C2c3ccccc3N=C(SCc3ccccc3Cl)N2C1=O)NCc1ccco1 (configuration not stated) | 35.4% [at 10 µM]
CCOC(=O)c1ccc(NC(=O)Nc2ccc(-c3nc(-c4ccc(C)cc4C)co3)cc2)cc1 | 15.1% [at 0.16 µM]
CCOc1ccc(NC(=O)Nc2ccc(-c3nc(-c4ccccc4)co3)cc2)cc1 | 55.1%
COc1ccc2c(c1)NC1(CCN(C(=O)c3ccc(Br)o3)CC1)c1cccn1-2 | 8.21% [at 0.35 µM]
CC(C)(C)NC1=NCCNC12CCN(S(=O)(=O)c1ccc3c(c1)CCCC3)CC2 | -19.2% [at 0.35 µM]
COc1ccc(NC(=O)Nc2ccc(-c3nc(-c4ccccc4)co3)cc2)c(OC)c1 | 53.6% [at 10 µM]
O=C(CC(F)(F)F)N1C[C@@H]2[C@H](c3ccccc31)[C@H](CO)N2CC1CCOCC1 | 54.6%
Cc1oc(-c2ccccc2Cl)nc1Cn1c(=O)c2cccnc2n(-c2ccccc2)c1=O | 6.15% [at 5 µM]
O=C(CC1Nc2c3ccccc3nc(=S)n2C1=O)N1CCN(c2cccc(C(F)(F)F)c2)CC1 (configuration not stated) | 105%
COc1cccc(N2CCN(C(=O)CC3Nc4c5ccccc5nc(=S)n4C3=O)CC2)c1 (configuration not stated) | 50.6%
Cc1ccc(C)c(N2CCN(C(=O)CC3Nc4c5ccccc5nc(=S)n4C3=O)CC2)c1 (configuration not stated) | 190% [at 10 µM]
COc1ccccc1CNC(=O)CCC1Nc2c3ccccc3nc(=S)n2C1=O (configuration not stated) | 15% [at 2.6 µM]
Cc1ccc(Cl)cc1N1CCN(C(=O)CC2Nc3c4ccccc4nc(=S)n3C2=O)CC1 (configuration not stated) | 25.8% [at 0.35 µM]
O=C(CCC1Nc2c3ccccc3nc(=S)n2C1=O)N1CCN(c2ccccc2F)CC1 (configuration not stated) | 35.9%
Cc1cccc(-c2nc(Cn3nnc(-c4nc(-c5ccc(OC(F)(F)F)cc5)no4)c3C)c(C)o2)c1 | -4.39% [at 0.35 µM]
Cc1oc(-c2cccc(Cl)c2)nc1CSc1nc2c(c(=O)[nH]1)CN(Cc1ccccc1)CC2 | 20.2% [at 0.35 µM]
CCCc1cc(C2CCCN2C(=O)c2cc(C(F)(F)F)nn2C)no1 (configuration not stated) | 13.3% [at 0.16 µM]
Fc1ccccc1CSc1nc(NCc2ccco2)c2ccccc2n1 | 15% [at 2.6 µM]
Clc1ccc(CNc2nc(SCc3ccccc3Cl)nc3ccccc23)cc1 | -19% [at 10 µM]
Clc1ccccc1CSc1nc(NCCc2ccccc2)c2ccccc2n1 | 13.2% [at 5 µM]
COc1ccc(CNc2nc(SCc3ccccc3F)nc3ccccc23)cc1 | 8.85% [at 0.68 µM]
